FBPA coupling cs – inhibits coupling enzyme system, counter-screen for aldolase hits | coupling enzyme system counterscreen, AmpLite Red fluorescence | activity change, negative = inhibition, % at 58.2 µM, hits read low | 290,000 tested, 0.67% active | AID 2472; in the data active = activity change below about -30%
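First, compound is pin-transferred into glyceraldehyde-3-phosphate coupling-enzyme reagent at 57.5 uM final and held 10 min at RT. Next, substrate, coupling system and AmpLite Red are added. After 20 min RT, fluorescence (525/598 nm) is read.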
Tau ThT inhib – blocks human tau fibril formation measured by thioflavin T. 270,000 tested, 2.1% active. P10636. recombinant tau K18 P301L, heparin-induced fibrillization, ThT fluorescence. AID 1460. Potency, µM (titrated, usually from 57.4 µM), actives largely listed as inhibitors; also: nearly all actives have a fitted effect of over 55% in size
Target sequence (P10636 561-689 P618L limits assumed): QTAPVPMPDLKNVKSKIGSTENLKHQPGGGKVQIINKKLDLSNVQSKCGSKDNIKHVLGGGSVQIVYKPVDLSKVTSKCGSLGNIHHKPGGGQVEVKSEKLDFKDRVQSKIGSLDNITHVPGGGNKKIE
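Tau K18 P301L fragment (15 uM unlabeled plus 0.24 uM Alexa 594-labeled) in 100 mM sodium acetate pH 7 with compound, fibrillization induced by 20 uM heparin for 6 hr at 37 C. Thioflavin T (30 uM) added, fluorescence read after 1 hr (ex 450, em 510 nm).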
Tau fluor cs – counter-screen for tau fibril formation inhibitors | tau K18 P301L (four-repeat tau fragment) Alexa594 fluorescence, heparin fibrillization | Potency, µM (doses to about 57.7 µM) | 280,000 tested, 0.93% active; also: nearly all actives have a fitted effect of over 55% in size
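Human K18 P301L tau (15 uM unlabeled plus 0.24 uM Alexa 594-labeled, final) in 100 mM sodium acetate pH 7 was mixed with compound and 20 uM heparin and incubated 6 hr at 37 C.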
KDM4E inh – inhibitors of human JMJD2E histone demethylase; B2RXH2; JMJD2E catalytic domain, FDH-coupled NADH fluorescence (FDH is formaldehyde dehydrogenase); Potency, µM (highest dose often 57.1 µM), usual class: inhibitors; 230,000 tested, 1.6% active; active = well fitted inhibition curve with a large enough effect, not every such curve was filed as active; inconclusive = small, poorly fitted or top-dose-only effect, or another doubt; inactive = no such curve, though single readings can be large or run the other way; also: nearly all actives have a fitted effect of over 50% in size
Target sequence (B2RXH2 1-337 limits assumed): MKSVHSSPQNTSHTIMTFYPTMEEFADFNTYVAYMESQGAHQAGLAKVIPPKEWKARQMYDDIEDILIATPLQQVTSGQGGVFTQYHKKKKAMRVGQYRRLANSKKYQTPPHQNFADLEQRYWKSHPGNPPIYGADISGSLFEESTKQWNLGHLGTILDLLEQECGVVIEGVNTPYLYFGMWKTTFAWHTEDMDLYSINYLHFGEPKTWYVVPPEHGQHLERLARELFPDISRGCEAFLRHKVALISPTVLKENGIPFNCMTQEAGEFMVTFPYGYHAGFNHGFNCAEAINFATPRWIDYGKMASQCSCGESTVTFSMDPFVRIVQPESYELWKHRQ
Tau fibril FP – blocks human tau fibril formation measured by polarization; P10636; K18 P301L tau heparin fibrillization, Alexa594 FP, 6 h; Potency, µM (series often up to 57.7 µM), hits mostly inhibitors; 280,000 tested, 0.39% active; also: nearly all actives have a fitted effect of over 55% in size
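Human K18 P301L fragment (15 uM unlabeled plus 0.24 uM Alexa 594-labeled) in 100 mM sodium acetate pH 7 with compound, aggregation induced by 20 uM heparin for 6 hr at 37 C. ThT (30 uM) added for 1 hr, then Alexa 594 FP read.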
Numbers stand for hits; ! = not active in a repeat; [ ] = remark or other dose. Most compounds without a hit are left out; they make up all but 3% or so of the library. Unless noted, calls follow the shape of the dose curve; as a rule, active = well fitted curve in the direction sought with a large enough effect; inconclusive = small, poorly fitted or top-dose-only effect, or another doubt; inactive = no such curve, though single readings can be large; an effect the other way counts as inactive or inconclusive.

NC(=O)CI was read as Tau ThT inhib inactive, Tau fluor cs inactive, KDM4E inh 32µM and Tau fibril FP inactive.
CN(N=O)c1ccc(O)c(O)c1 was read as Tau ThT inhib inactive, Tau fluor cs inactive, KDM4E inh 10µM and Tau fibril FP inactive.
Screening COCCN(C(=O)CCl)c1c(C)cccc1C returned FBPA coupling cs inactive.
For CNCCc1ccc(O)c(O)c1 the results were Tau ThT inhib inconclusive, Tau fluor cs inactive, KDM4E inh 14µM and Tau fibril FP inactive.
`COc1ccc(-n2[nH]c3c4c(ncc3c2=O)CCCCC4)cc1` gave FBPA coupling cs inactive, Tau ThT inhib inconclusive, Tau fluor cs inactive and Tau fibril FP inconclusive.
COc1ccccc1-n1c(O)c(/C=N/NC(=S)Nc2ccccc2)c(=O)[nH]c1=S was read as FBPA coupling cs inactive, Tau ThT inhib inconclusive, Tau fluor cs inconclusive, KDM4E inh 28µM and Tau fibril FP inactive.
Screening CN1[C@@H]2CC[C@H]1CC(OC(c1ccc(F)cc1)c1ccc(F)cc1)C2 (some centres undefined) returned FBPA coupling cs inactive, Tau ThT inhib inactive, Tau fluor cs inactive, KDM4E inh inactive and Tau fibril FP inactive.
`CCn1c(NN=O)nc2ccccc21` gave FBPA coupling cs inactive, Tau ThT inhib 28µM, Tau fluor cs inactive, KDM4E inh inconclusive and Tau fibril FP inactive.
For CCC(=O)Oc1ccc2c(c1)CCC1C2CC[C@]2(C)C(OC(=O)CC)CCC12 (some centres undefined) the results were FBPA coupling cs inactive, Tau ThT inhib inconclusive, Tau fluor cs inactive and Tau fibril FP inactive.
For C/C=C1/C[C@@H](C)[C@@](C)(O)C(=O)OCC2=CCN3CC[C@@H](OC1=O)[C@@H]23 the results were FBPA coupling cs inactive.
CC(=O)OC1CC2C(C)(C)C(O)C=C[C@@]2(C)C2CC[C@]3(C)C(=CC(=O)OC3c3ccoc3)[C@]12C (some centres undefined) was read as FBPA coupling cs inactive, Tau ThT inhib 35.5µM, Tau fluor cs inactive, KDM4E inh inactive and Tau fibril FP inconclusive.
CN(C)c1ccc(/C=C2/C(=O)NC(=O)N(Cc3ccco3)C2=O)cc1 was read as FBPA coupling cs inactive, Tau ThT inhib inconclusive, Tau fluor cs inactive, KDM4E inh inactive and Tau fibril FP inactive.
Screening C=C(C)[C@]12C[C@@H](C)[C@@]34O[C@](Cc5ccccc5)(O[C@@H]1[C@@H]3C=C(COC(=O)Cc1ccc(O)c(OC)c1)C[C@]1(O)C(=O)C(C)=C[C@@H]41)O2 returned FBPA coupling cs inactive, Tau ThT inhib inconclusive, Tau fluor cs inconclusive and Tau fibril FP inactive.
For CCC(Oc1ccc(Cl)cc1)C(=O)OC1CC2CCC(C1)N2C (centres undefined) the results were Tau ThT inhib inactive, Tau fluor cs inactive and Tau fibril FP inactive.
For CCN(CC)C(=O)N[C@@H]1C[C@H]2c3cccc4[nH]cc(c34)C[C@@H]2N(C)C1 the results were FBPA coupling cs inactive and KDM4E inh inactive.
Cc1cc(C)n(-c2ccc(NN=C(C#N)C#N)cc2)n1 was read as FBPA coupling cs inactive, Tau ThT inhib 5µM, Tau fluor cs inconclusive, KDM4E inh inactive and Tau fibril FP inactive.
Screening O=C1c2ccccc2C(=O)c2ccccc21 returned FBPA coupling cs inactive, Tau ThT inhib inactive, Tau fluor cs inactive, KDM4E inh inactive and Tau fibril FP inactive.
For CCN(CC)c1nc2ccccc2nc1C(=O)Nc1cccc(C(C)=O)c1 the results were Tau ThT inhib inconclusive, Tau fluor cs inactive and Tau fibril FP inactive.
Screening Oc1ccc2c3c1O[C@H]1c4c(c5ccccc5n4Cc4ccccc4)C[C@@]4(O)C(C2)N(CC2CC2)CC[C@]314 returned Tau ThT inhib inactive, Tau fluor cs inconclusive and Tau fibril FP inactive.
Screening COC(=O)C12C/C=C\Cc3ccccc3[C@@H]1CNC2=O (some centres undefined) returned FBPA coupling cs inactive, Tau ThT inhib inactive, Tau fluor cs inactive, KDM4E inh inactive and Tau fibril FP inconclusive.
CN1Cc2ccccc2[C@@H]2c3cccc4[nH]cc(c34)C[C@H]21 was read as FBPA coupling cs inactive, Tau ThT inhib 11µM, Tau fluor cs inconclusive, KDM4E inh 10µM and Tau fibril FP inconclusive.
`COc1ccc(N2C(=O)NC(=O)/C(=C/c3ccc(N4CCOCC4)cc3)C2=O)cc1` gave FBPA coupling cs inactive, Tau ThT inhib inconclusive, Tau fluor cs inactive, KDM4E inh inconclusive and Tau fibril FP inactive.
`CN(C)c1ccc(/C=C/c2cc[n+](C)c3ccccc23)cc1` gave FBPA coupling cs -42, Tau ThT inhib inactive, Tau fluor cs inactive, KDM4E inh inactive and Tau fibril FP inactive.
Screening N#C/C(=C\c1ccc(O)c(O)c1)C(N)=S returned FBPA coupling cs -64, Tau ThT inhib 2.2µM, Tau fluor cs inconclusive, KDM4E inh inconclusive and Tau fibril FP inconclusive.
For COc1cc2c(cc1O)C[C@H]1NCCc3cc4c(c-2c31)OCO4 the results were FBPA coupling cs -31, Tau ThT inhib 14µM, Tau fluor cs inconclusive, KDM4E inh inconclusive and Tau fibril FP inactive.
Screening C=CCN1C(=O)/C(=C/c2cccs2)C(=O)NC1=S returned FBPA coupling cs inactive, Tau ThT inhib inconclusive, Tau fluor cs inconclusive, KDM4E inh inactive and Tau fibril FP inactive.
Screening C=C(C)C(=O)CP(=O)(OCC)OCC returned FBPA coupling cs inactive, Tau ThT inhib inactive, Tau fluor cs inactive, KDM4E inh inactive and Tau fibril FP inactive.
COc1ccc(/C=C2/C(=O)N(Cc3ccco3)C(=O)N(C(C)C)C2=O)cc1 was read as FBPA coupling cs inactive, Tau ThT inhib 17.8µM, Tau fluor cs inactive, KDM4E inh inconclusive and Tau fibril FP inconclusive.
CCN(CC)c1ccc(/C=C/[N+](=O)[O-])cc1 was read as FBPA coupling cs inactive, Tau ThT inhib 15.8µM, Tau fluor cs inconclusive, KDM4E inh inactive and Tau fibril FP inactive.
For CCOc1ccc2nc(N=Nc3c(O)[nH]c(=S)[nH]c3=O)sc2c1 the results were FBPA coupling cs inactive, Tau ThT inhib 2.2µM, Tau fluor cs inconclusive, KDM4E inh inactive and Tau fibril FP inactive.
For CC(=NCCc1c[nH]c2ccccc12)c1c(O)n(Cc2ccccc2)c(=O)[nH]c1=O the results were FBPA coupling cs inactive, Tau ThT inhib inactive, Tau fluor cs inactive, KDM4E inh inactive and Tau fibril FP inactive.
`OC12ONC(c3ccccn3)C1N1CCC2CC1` (centres undefined) gave FBPA coupling cs inactive, Tau ThT inhib 12.6µM, Tau fluor cs inactive, KDM4E inh inactive and Tau fibril FP inconclusive.

High-throughput results: PubChem BioAssay, National Center for Advancing Translational Sciences (NCATS)
